# Artemis inh: inhibitors of human Artemis endonuclease activity; Q96SD1; recombinant Artemis, quenched FAM hairpin cleavage fluorescence; inhibition, % at 10 µM; actives 0.78% (n = 30,000); AID 686954;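 active means at 10 µM dose, at least 30% inhibition, measured as corrected fluorescence normalized to stimulator and neutral control wells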
# Target sequence (Q96SD1 whole entry, looked up): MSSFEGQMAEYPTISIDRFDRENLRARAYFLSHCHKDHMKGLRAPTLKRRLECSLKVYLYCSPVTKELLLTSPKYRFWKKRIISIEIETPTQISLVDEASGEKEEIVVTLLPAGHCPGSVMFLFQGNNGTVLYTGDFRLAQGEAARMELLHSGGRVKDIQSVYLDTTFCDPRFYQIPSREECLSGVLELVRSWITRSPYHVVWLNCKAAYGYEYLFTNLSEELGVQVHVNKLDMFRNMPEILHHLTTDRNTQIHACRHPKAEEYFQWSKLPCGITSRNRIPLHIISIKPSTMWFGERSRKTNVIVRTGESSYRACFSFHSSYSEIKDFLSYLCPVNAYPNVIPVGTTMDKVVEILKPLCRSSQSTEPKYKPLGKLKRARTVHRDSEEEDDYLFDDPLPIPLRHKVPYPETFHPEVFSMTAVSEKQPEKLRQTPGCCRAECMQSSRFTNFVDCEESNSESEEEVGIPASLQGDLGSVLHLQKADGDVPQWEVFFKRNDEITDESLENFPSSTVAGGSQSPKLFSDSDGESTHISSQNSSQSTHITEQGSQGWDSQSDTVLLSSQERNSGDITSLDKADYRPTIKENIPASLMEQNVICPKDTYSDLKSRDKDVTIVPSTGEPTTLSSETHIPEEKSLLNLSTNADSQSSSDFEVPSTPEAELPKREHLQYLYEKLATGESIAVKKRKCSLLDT
# The depositor's hits bear a star. The full list was thinned out, with hits kept by preference.
SMILES,Artemis inh
CCOC(=O)N1CCN(c2cc(NCCC(=O)O)c3c4c(onc24)-c2ccccc2C3=O)CC1,33*
CCOC(=O)C1=C(O)/C(=C/c2ccc(-c3ccccc3C(=O)O)o2)SC1=Nc1ccc(OC)cc1,30*
CCCCNc1nc2ccccc2[nH]1,1
CCCCOP(=O)(OCCCC)C1(NS(=O)(=O)c2ccccc2)C=CC(=O)c2ccccc21 (stereo not given),10
Cc1nn(Cc2c(Cl)cccc2Cl)c(C)c1NC(=O)c1cnn2c(C(F)F)cc(-c3ccccc3)nc12,25
O=C(Nc1nc2n(n1)C(c1ccccc1)C=C(c1ccccc1)N2)c1ccco1 (stereo not given),11
O=C1C2C3C=CC([C@@H]2C(=O)N1C1CCCCC1)[C@H]1C(=O)N(C2CCCCC2)C(=O)C31 (stereo not given in full),4
COc1ccccc1NC(=O)C(=O)N/N=C(\C)CC(=O)Nc1ccc(OCc2ccccc2)cc1,33*
COc1ccc([N+](=O)[O-])cc1COc1cc(C)cc2oc(=O)cc(-c3ccccc3)c12,2
COc1ccc(CCNC(=O)c2ccc(CNS(=O)(=O)c3cc(C)ccc3C)cc2)cc1OC,15
CCOC(=O)/C(C#N)=C1/C=Cc2ccccc2N1CC,0
O=C1C(Nc2ccccc2)=C(N2CCCCC2)C(=O)c2ccccc21,39*
CCS(=O)(=O)NCC(c1cccnc1)N1CCN(c2ccccc2F)CC1 (stereo not given),-8
Cc1ccc(C(=O)Nc2onc(C)c2C#N)cc1,0
COc1ccc(-c2ccc(C#N)c(SCC(=O)Nc3sc4c(c3C#N)CCC4)n2)cc1,15
COc1ccccc1C(=O)Nc1ccc(N2CCCCC2)cc1,2
c1ccc(-c2nnc3sc(-c4csc5c4CCCC5)nn23)cc1,32*
Cc1cc(OC(C)C)nc(NCc2ccccc2)n1,-5
N#Cc1c(-c2ccccc2)nc2n(-c3ccccc3)nc(C(=O)Nc3ccccc3)n2c1=O,10
CCn1c(=O)c(C(=O)Nn2c(C)nc3ccccc3c2=O)c(O)c2ccccc21,12
Cc1c(C=O)c2ccccc2n1CC(=O)N1CCc2ccccc2C1,-3
COc1ccc(/C=N/c2oc(-c3ccccc3)cc2C#N)cc1OC,-4
O=[N+]([O-])c1ccc(Oc2cccc(F)c2)c2ccncc12,0
CC1=C(C#N)CCC(=O)N1Cc1ccc(C)cc1,2
Cc1ccc(Nc2nc(N)nc(CN3CCN(Cc4ccc5c(c4)OCO5)CC3)n2)cc1,1
SMILES,Artemis inh
COc1ccc(OC)c(Nc2nc(N)nc(-c3cc4ccccc4o3)n2)c1,1
O=C(CCc1nc2ccccc2[nH]1)Nc1ccc2c(c1)OCO2,10
O=C(Nc1nc(-c2cccs2)c(-c2ccccc2)s1)c1ccco1,11
COc1ccccc1N/C(N)=N/c1nc(CSc2ccc(C)cc2)cc(=O)[nH]1,30*
N#Cc1sc2nc3c(c(-c4ccco4)c2c1N)CCCC3,13
COc1cccc(C2(O)CCN(C(=O)Cc3cccnc3)CC2)c1,-8
CCOC(=O)c1cc2c(=O)n3cccc(C)c3nc2n(CC2CCCO2)c1=NC(C)=O (stereo not given),2
C1CCC(c2nn3c(-c4n[nH]c5c4CCC5)nnc3s2)CC1,6
Clc1ccc(-c2cn3nc4c(nc3n2)CCCC4)cc1,37*
CCOc1ccc2nc(SCC(=O)Nc3cc4c(cc3C(C)=O)OCO4)[nH]c2c1,2
CCOC(=O)c1[nH]c2ccccc2c1NC(=O)Nc1ccc(OC)cc1,5
CC1CCCC(NC(=O)COC(=O)CCC2CCCC2)C1C (stereo not given),-2
CCC(CC)C(=O)NC12CC3CC(CC(C3)C1)C2,-1
Cc1cccc(C)c1N1CCN(c2ccc3nnc(C(F)(F)F)n3n2)CC1,21
CCN1CCc2nc(NC(=O)C(c3ccccc3)c3ccccc3)sc2C1,49*
O=C(CSc1nnc(-c2ccc(OC(F)F)cc2)o1)NCc1cccs1,6
Cc1cc(C)c(C(N)=O)c(Nc2cccc3ccccc23)n1,34*
CCOC(=O)CSc1nnc([C@@H](NC(=O)OC(C)(C)C)C(C)C)o1,-2
CCOc1c(OC(C)=O)ccc(/C=C2\N=C(SCC)SC2=O)c1[N+](=O)[O-],30*
Cc1noc(NC(=O)c2ccccc2)c1C#N,2
O=C1CC(=O)N(CCc2ccc(F)cc2)C(=O)N1,1
S=c1[nH]nc(C2COc3ccccc3O2)o1 (stereo not given),31*
Cc1ccc(C(=O)Oc2cc(C)n(C)c(=O)c2)cc1,1
O=C(CCCSc1ccccc1)Nc1nc(-c2ccccn2)cs1,58*
CCN(CC)c1ccc(C=Nc2ccc(C#N)cc2)c(O)c1,2
SMILES,Artemis inh
COc1cc2c(cc1NC(=O)C(c1ccccc1)c1ccccc1)CCCC2,-3
c1ccc2c(N3CCCC3)nc(-c3ccncc3)nc2c1,3
Nc1ccc2oc(-c3cccc4ccccc34)nc2c1,-2
COc1ccc(CC(=O)NCCN2CCCC2)cc1,8
Cc1nc2cc(-c3ccsc3-n3c(C)ccc3C)[nH]n2c(=O)c1Cl,30*
COC(=O)c1ccc(C2/C(=C(/O)c3ccc(OC)cc3)C(=O)C(=O)N2c2cc(C)on2)cc1 (stereo not given),19
Cc1noc(C)c1COC(=O)CCCc1c[nH]c2ccccc12,1
Cc1ccc(C2Nc3ccccc3C(=O)N2Cc2ccco2)cc1 (stereo not given),2
CCCCN(CC)S(=O)(=O)c1ccc(C(=O)Nc2nnc(-c3ccccc3Cl)o2)cc1,10
Brc1ccccc1C1=Nn2c(nnc2-c2ccccc2)SC1,6
COc1ccc(CCNC(=O)Cc2ccc(OCc3ccccc3)c(OC)c2[N+](=O)[O-])cc1OCc1ccccc1,12
CCOC(=O)N1CCN(c2ccc(C(=O)c3ccccc3)cc2F)CC1,0
Cc1cc(C)n(-c2nc(NCC(C)O)c3c4c(sc3n2)CCCC4)n1 (stereo not given),39*
c1ccc(-c2nc(N3CCOCC3)c3ccccc3n2)nc1,8
CCN(CC)c1ccc(/C=N/Nc2nc3ccccc3[nH]2)c(O)c1,38*
CCOC(=O)c1ccc(Nc2nc(-c3cccnc3)nc3ccccc23)cc1,21
O=C(NC1CCCCCCC1)c1ccccc1O,0
Cc1cccc(C(=O)NNC2=C(C(=O)C(F)(F)F)CCC2)c1O,7
COc1ccc(-c2nnc(SCC(=O)NC(C)C)n2CC2CCCO2)cc1OC (stereo not given),-6
COc1cccc(NC(=O)Cn2c(=O)c3c(ncn3Cc3ccccc3)n(Cc3ccccc3)c2=O)c1,-14
Cc1nc(NC(=O)c2cc3c(C)nn(-c4ccccc4)c3s2)sc1C(=O)Nc1ccccc1,83*
Cc1nc(N2CCN(C(=O)c3ccc(Cl)cc3)CC2)c(C#N)c2c1COC(C)(C)C2,3
COc1ccc(C(=O)/C=C/N(C)C)cc1OC,3
Nc1ccc2c(c1)C(=O)C(=O)c1ccccc1-2,71*
Cc1csc(NC(=O)Cc2c[nH]c3ccccc23)n1,-3
SMILES,Artemis inh
Cc1cccc(NC(=O)C2CC(=O)N(c3ccccc3)C2)c1C (stereo not given),0
CCOc1ccc(/C(O)=C2\C(=O)C(=O)N(c3cc(C)on3)C2c2ccccc2OC)cc1 (stereo not given),3
CC(=O)C(Sc1nc(NC(C)(C)C)nc(N(C)C)n1)C(C)=O,7
Cc1c(-c2nc(N)nc(Nc3ccccc3)n2)oc2ccccc12,52*
COc1ccnc(N=CNOCc2ccc(F)cc2Cl)c1C#N,7
O=C(CSc1nnc(-c2ccccc2)n1Cc1ccco1)NCc1ccc2c(c1)OCO2,-4
C/C(CC(=O)Nc1ccccn1)=N\NC(=O)C(=O)Nc1cccc(C)c1,1
CCCCOCCCNC(=O)/C=C/c1ccccc1Cl,-2
Cn1c(NCc2ccccc2)cc(=O)n(C)c1=O,-8
COCC(=O)N(Cc1cc2cc(OC)ccc2[nH]c1=O)c1ccc(C)cc1,-9
